# Source: paper PMC12136788
# Positions count from the first letter of the chain named. The full ranking holds about 24,000 sequences; the median of “enrichment r” is about 0.99, and the highest 2% start at about 3.7. The sample as a whole holds a higher share of the highest values than the screen did.
# T1: UNK ZnF1-3 (human, UniProt Q9C0B0 31-174)
# T1 sequence: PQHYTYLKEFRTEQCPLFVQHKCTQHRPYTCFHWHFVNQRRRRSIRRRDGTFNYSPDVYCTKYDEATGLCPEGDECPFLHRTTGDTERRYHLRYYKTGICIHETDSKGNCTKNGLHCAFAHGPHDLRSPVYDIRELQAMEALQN
# B1: 129217275_129261777_1030_CDS_ENSMUSG00000036155_ENSMUST00000038361|mouse|control|control (ssRNA)
# RNA: GGGAGUUCUACAGUCCGACGAUCGUAGCCAUCCAUAGGAGGCAAUACACAUUUUUCCUGAACUCCAUUAAUGAUAUCUGCCACAUUAAUUUUCUCAAGCGACACCAAGCUGGGGACAGCCGUGGUGGAGUUGGUGGAGUUCGCCAACAGAGGAUUGAGCAUCA
# B2: 107042093_107043494_1117_CDS_ENSMUSG00000031878_ENSMUST00000034349|mouse|control|control (ssRNA)
# RNA: GGGAGUUCUACAGUCCGACGAUCAACAGACUGAAGCAAUUUGGCAACGUGAUUGCCUACAGCAGCAGCAUCUUUCUUUGCUUUCUCUCGGUAAACAUUCUGCAGUUUUAUGUAUUUGUUUGAAUCUGCAAUCAUAUCAGGAAUCAACAGAGGAUUGAGCAUCA
# B3: chr7:141441981:141441982:+_ENSG00000106028_ENST00000265304|hu_mus|hu_hu_hu_mus_False|58_58 (ssRNA)
# RNA: GGGAGUUCUACAGUCCGACGAUCCUCAUGUCUUACAAACUGACGAAAUACCUGUAACACAGGUCUUCGAAACAUGGCUUCUAUUUUUCUUACAACCUAAUCUUUAGGCUUUUCCUAAAGGAAAGAAAGAAAAGAGAAAAAUGACAACAGAGGAUUGAGCAUCA
# B4: chrX:16871948:16871949:-_ENSG00000102054_ENST00000404022|hu_mus|FALSE|FALSE (ssRNA)
# RNA: GGGAGUUCUACAGUCCGACGAUCAGUAAAGAUUGCUUUAGCAUCCACAAUUUUGCCUUCCUUUGGUCCUGCAUUUAUAUCCCACAGGCAGACAGUAUGGUCAUCAGAUGCACUCAGGAGAUGCCCACUCAGAUUAGAAUUCCACAACAGAGGAUUGAGCAUCA
# B5: chr22:35691198:35691199:+_ENSG00000100281_ENST00000216106|hu_mus|FALSE|FALSE (ssRNA)
# RNA: GGGAGUUCUACAGUCCGACGAUCACAGUCCUGUGAGAAGCUUAGCUGUGACAGCAGUCGGGCUAUGGGAAGGAGUUCCCUAGGAUGCCAGCUGGCUACAUGGUCCCCAAAGGUUUACUGUGAUGCUGCCUCGUUCCAUCCAGGCAACAGAGGAUUGAGCAUCA
# B6: chr9:14812383:14812384:-_ENSMUSG00000031934_ENSMUST00000164273|mus_mus|mus_mus_mus_hu_True|28_48 (ssRNA)
# RNA: GGGAGUUCUACAGUCCGACGAUCAUAGCCCAGGUAGAUACACGCUAACAGUAUAAUGAUGAGUGUCAGCAGGCGGCAGCUAAUGUAUUUCAUGAUUAAAUUAUUAGAGUUCUUUUUUGUCUUCAAGUACUGCUCCACAAUUGGCAACAGAGGAUUGAGCAUCA
# B7: chr9:14812383:14812384:-_ENSMUSG00000031934_ENSMUST00000164273|mus_mus|mus_mus_mus_hu_True|38_48 (ssRNA)
# RNA: B6 RNA with U101G, U103C, G108A, C111U, U114C
# B8: chr9:14812383:14812384:-_ENSMUSG00000031934_ENSMUST00000164273|mus_mus|mus_mus_mus_hu_True|48_48 (ssRNA)
# RNA: B6 RNA with G108A, C111U, U114C
# B9: chrX:98862621:98862622:+_ENSMUSG00000034160_ENSMUST00000044475|mus_hu|mus_mus_mus_hu_False|78_78 (ssRNA)
# RNA: GGGAGUUCUACAGUCCGACGAUCCUGCAUCUCCUUUAGAGUGUUUCCCAUAUUAGAAUAAGCAUCAGCAAAGGUAGGACUGAUUCGAAUAGCCUCCUUAUAAUGCAUCAGAGCUUCCUGCAGUUUUCCCUGCUGCUGCAGUACCAACAGAGGAUUGAGCAUCA
# B10: chr1:6284582:6284583:-_ENSG00000116237_ENST00000343813|hu_hu|motif|central (ssRNA)
# RNA: GGGAGUUCUACAGUCCGACGAUCAGCUAGGAAUACCCCUUUGAAUGUGUACUGCUACUUAUAAAAAAUAGGUAUGUAGCGGUGAUUAAAUAGAUGAAGGGCCAAAGCAUCCUAUGAGGAAGUAUUUUUAAAAUUGUAUAGAUGCAACAGAGGAUUGAGCAUCA
# B11: chr9:14812383:14812384:-_ENSMUSG00000031934_ENSMUST00000164273|mus_mus|mus_mus_mus_hu_True|68_98 (ssRNA)
# RNA: B6 RNA with C42U, U45C, G68C, G72C, U87C, C90G, G108A, C111U, U114C
# B12: chr12:1897663:1897664:+_ENSG00000006831_ENST00000357103|hu_mus|FALSE|FALSE (ssRNA)
# RNA: GGGAGUUCUACAGUCCGACGAUCGCUUUGUGAUUUCAGCAACUUAUAGAGGGGAGAGAGGAAAUACUGAAAAAGGCCACUAUUUAAUGAUGAGAGAGUGAAGGUGUACAGGUUCCUAACCAGCCUAGGGCCAAAAAAGGAGACCAACAGAGGAUUGAGCAUCA
# B13: chr12:1897663:1897664:+_ENSG00000006831_ENST00000357103|hu_mus|motif|central (ssRNA)
# RNA: B12 RNA with U80G, A81G
# B14: chr1:6284582:6284583:-_ENSG00000116237_ENST00000343813|hu_hu|FALSE|FALSE (ssRNA)
# RNA: B10 RNA with G80U, G81A
# Molecular target: T1, UNK ZnF1-3
# Assay: nsRBNS (natural sequence RNA bind-n-seq); RBNS binding buffer (assumed for nsRBNS): 25 mM Tris pH 7.5, 150 mM KCl, 3 mM MgCl2, 0.01% Triton X-100, 500 ug/ml BSA, 20 U/ml SUPERase-In, 4 C; UNK is unkempt and MSI1 is Musashi-1; names of the RNAs are library labels; protein concentration not given here; high values mean tight binding
row,Binder,binding signal [enrichment R]
1,B1,1.11
2,B2,1.02
3,B3,0.678
4,B4,1.03
5,B5,1.01
6,B6,3.67
7,B7,1.52
8,B8,3.85
9,B9,1.09
10,B10,6.98
11,B11,1.27
12,B12,3.52
13,B13,3.48
14,B14,6.19
